# Test results: PubChem BioAssay (NCI)
# About 83,000 compounds went through this panel and 20% of them were active in at least one assay; those are over-represented in the sample as a whole.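 The endpoint reported here, percent growth, reads 100 for growth as untreated, 0 for no net growth and -100 for all cells dead.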 The source made the active and inactive calls. The calls were made as follows: active = growth percent below 10; inactive = the rest.
# Test system: PC-3 prostate
# Experiment: NCI-60 one-dose screen, 48 h (100 = growth as untreated, 0 = no growth, -100 = all killed)
# Settings: 10 µM
row,SMILES,growth
1,N#CC1(Nc2ccc3c4c(cccc24)CC3)CCCCC1,90.8% (inactive)
2,CCCC1(c2ccccc2)NC(=O)NC1=O (stereo unspecified),99% (inactive)
3,O=C(NN=C1CCCCC1)C(=O)NN=C1CCCCC1,89% (inactive)
4,CC1CCCC(CC(N)=O)CC1 (stereo unspecified),78.8% (inactive)
5,CC(=O)OC(OC(C)=O)C1CCCO1 (stereo unspecified),95.5% (inactive)
6,CCOc1ccc(/C=N/N=C(N)N)cc1OCC,94.1% (inactive)
7,COc1ccc2c(NCCCCCCCCNc3c4ccccc4nc4cc(OC)ccc34)c3ccccc3nc2c1,-100% (active)
8,Nc1ncnc2[nH]ncc12,7.63% (active)
9,Cc1ccc(C(=O)c2ccccc2)c(C)c1,98.3% (inactive)
10,O=C(c1ccc(Cl)cc1)c1ccccc1Cl,93.4% (inactive)
11,COc1cc2c(cc1O)CC[C@@H]1C2CC[C@@]2(C)C1CC[C@@H]2O (stereo partly specified),19.7% (inactive)
12,CC(=O)OCC1=CC2OC(=O)C3=COC(OC4OC(CO)C(O)C(O)C4O)C1C32 (stereo unspecified),110% (inactive)
13,CC1(C)N=C(N)N=C(N)N1c1cccc(Br)c1,38.5% (inactive)
14,C/C(=C\c1ccc([N+](=O)[O-])cc1)C(=O)O,84.2% (inactive)
15,Oc1ccccc1-c1nnco1,91.8% (inactive)
16,CO[C@H]1C[C@@H]2CC[C@@H](C)[C@@](O)(O2)C(=O)C(=O)N2CCCC[C@H]2C(=O)O[C@H]([C@H](C)C[C@@H]2CC[C@@H](O)[C@H](OC)C2)CC(=O)[C@H](C)C=C(C)[C@@H](O)[C@@H](OC)C(=O)[C@H](C)C[C@H](C)/C=C/C=C/C=C1C,44% (inactive)
